Test results: the antibiotic and cytotoxicity screens of Wong et al. (2023)
The campaign covered roughly 39,000 compounds. About 3,300 (8.5%) were called active. This excerpt belongs to a sample that is enriched for actives.

tested on: HepG2; experiment: cytotoxicity call (relative viability < 0.9); conditions: 10 µM

SMILES | cytotoxicity call
C[C@@H]1CCCCO[C@@H](CN(C)C(=O)C2CCCCC2)[C@@H](C)CN([C@H](C)CO)C(=O)c2cc(NC(=O)c3ccncc3)ccc2O1 | inactive
COc1ccc(C#Cc2ccc([C@@H]3[C@H](CO)N4CCCCN(S(=O)(=O)c5cn(C)cn5)C[C@@H]34)cc2)cc1 | active
COc1ccc(S(=O)(=O)Nc2ccc3c(c2)CC(=O)N([C@H](C)CO)C[C@@H](C)[C@@H](CN(C)C)O3)cc1 | active
C[C@@H]1CN([C@H](C)CO)C(=O)c2c(c3ccccc3n2C)-c2ccccc2CO[C@H]1CN(C)C(=O)c1cc(Cl)cc(Cl)c1 | inactive
COC(=O)c1c(C)cc(OC)cc1O | inactive
Cc1noc(C)c1S(=O)(=O)Nc1cccc2c1O[C@H](CN(C)Cc1ccc(C(=O)O)cc1)[C@@H](C)CN([C@H](C)CO)C2=O | inactive
O=C1c2ccccc2[C@@]2(Cc3ccccc3N(CC(F)(F)F)C2=O)[C@H](c2ccc(CO)cc2)N1C1CCCCC1 | inactive
C[C@@H]1CN([C@H](C)CO)C(=O)c2cc(NC(=O)c3ccccc3)ccc2O[C@@H](C)CCCCO[C@H]1CN(C)C(=O)Nc1cccc2ccccc12 | active
C[C@H](CO)N1C[C@H](C)[C@H](CN(C)C(=O)Nc2ccc(C(F)(F)F)cc2)Oc2ccc(NC(=O)Cc3cn(C)c4ccccc34)cc2C1=O | inactive
COc1ccc(NC(=O)Nc2ccc3c(c2)C(=O)N([C@H](C)CO)C[C@@H](C)[C@H](CN(C)S(=O)(=O)c2ccccc2)OCCCC[C@H](C)O3)cc1 | active
C[C@@H]1CN([C@H](C)CO)C(=O)c2cc(C#CC3(O)CCCC3)cnc2O[C@@H]1CN(C)S(C)(=O)=O | inactive
COc1ccc(NC(=O)Nc2ccc3c(c2)CC(=O)N([C@@H](C)CO)C[C@@H](C)[C@H](CN(C)Cc2ccc(Cl)c(Cl)c2)O3)cc1 | inactive
c1ccc2c(c1)Cc1cccnc1-2 | inactive
C[C@@H]1CN([C@@H](C)CO)C(=O)c2cc(NS(=O)(=O)c3cn(C)cn3)ccc2O[C@@H]1CN(C)CC1CC1 | inactive
C=CCC[C@H](Cc1ccc(F)cc1)C(=O)O[C@H](CNC(=O)[C@@H](CC=C)CC(=O)N(CCO)Cc1ccccc1)c1ccccc1 | inactive
Cc1ccc(S(=O)(=O)Nc2ccc3c(c2)C(=O)N([C@@H](C)CO)C[C@H](C)[C@@H](CN(C)Cc2ccc(Cl)c(Cl)c2)OCCCC[C@H](C)O3)cc1 | active
C[C@@H]1CCCCO[C@H](CN(C)C(=O)NC2CCCCC2)[C@H](C)CN([C@@H](C)CO)C(=O)c2cc(NC(=O)Cc3ccccc3)ccc2O1 | inactive
O=C([C@@H]1N[C@@H]2c3ccc(-c4ccc(F)cc4)c(=O)n3C[C@@H]2[C@H]1CO)N1CCOCC1 | inactive
Cc1n[nH]c(N/N=C/c2ccccn2)nc1=O | active
Nc1ncnc2c1ncn2[C@@H]1C=C[C@H](CO)O1 | inactive
C[C@H]1CN([C@@H](C)CO)C(=O)c2cc(NC(=O)CCC(F)(F)F)ccc2O[C@H]1CN(C)Cc1ccc(Cl)c(Cl)c1 | inactive
COc1cccc(NC(=O)N2C[C@H](O)COC[C@@H]3O[C@@H](CC(=O)NCc4ccccc4F)CC[C@H]32)c1 | inactive
C[C@@H]1CN([C@@H](C)CO)C(=O)c2cc(NC(=O)C3CCCCC3)ccc2O[C@@H](C)CCCCO[C@@H]1CN(C)Cc1ccc(C(F)(F)F)cc1 | inactive
COc1ccc(CN(C)C[C@H]2OCCCC[C@@H](C)Oc3ccc(NC(=O)Nc4ccc5c(c4)OCO5)cc3C(=O)N([C@H](C)CO)C[C@@H]2C)cc1 | inactive
Nc1nnc(-c2ccno2)o1 | inactive

SMILES | cytotoxicity call
C[C@@H]1CN([C@@H](C)CO)C(=O)c2cc(NS(=O)(=O)c3ccc(Cl)cc3)ccc2O[C@@H](C)CCCCO[C@H]1CN(C)Cc1ccc2c(c1)OCO2 | active
C[C@H]1CN([C@@H](C)CO)C(=O)Cc2cc(NC(=O)Cc3ccccc3)ccc2O[C@H]1CN(C)Cc1ccc(Oc2ccccc2)cc1 | active
O=C(C[C@@H]1C[C@H]2c3cc(NS(=O)(=O)c4ccc(F)cc4)ccc3O[C@H]2[C@H](CO)O1)NCCc1ccccc1 | inactive
C[C@H](CO)N1C[C@H](C)[C@H](CN(C)C(=O)NC2CCCCC2)Oc2c(NC(=O)C3CCOCC3)cccc2C1=O | inactive
C[C@@H]1CCCCO[C@H](CN(C)C(=O)Nc2ccc(C(F)(F)F)cc2)[C@H](C)CN([C@H](C)CO)C(=O)c2cc(NC(=O)CCC(F)(F)F)ccc2O1 | inactive
CC(=O)N(C)C[C@@H]1Oc2cc(C#CCN(C)C)ccc2S(=O)(=O)N([C@@H](C)CO)C[C@@H]1C | inactive
O=C(CCN1CCNCC1)N1CCCCC1 | inactive
C=C(NC(=O)C(=C)NC(=O)c1csc(C2=N[C@H]3c4csc(n4)[C@H]4NC(=O)c5csc(n5)[C@H](C(C)(O)[C@@H](C)O)NC(=O)[C@H]5CSC(=N5)C(=CC)NC(=O)[C@H]([C@@H](C)O)NC(=O)c5csc(n5)[C@]3(CC2)NC(=O)[C@H](C)NC(=O)C(=C)NC(=O)[C@H](C)NC(=O)[C@H]([C@H](C)CC)N[C@@H]2C=Cc3c([C@H](C)O)cc(nc3[C@H]2O)C(=O)O[C@@H]4C)n1)C(N)=O (stereo not given in full) | active
Cc1ccc(S(=O)(=O)N(C)C[C@@H]2Oc3c(NC(=O)c4ccncc4)cccc3C(=O)N([C@H](C)CO)C[C@H]2C)cc1 | inactive
CC(=O)OC[C@H]1O[C@H](C/C=N/O[C@H](C)c2cn([C@@H]3COC[C@H]3O)nn2)C=C[C@@H]1OC(C)=O | inactive
CC(C)NC(=O)N(C)C[C@@H]1Oc2ccc(NS(=O)(=O)c3ccc(F)cc3)cc2C(=O)N([C@H](C)CO)C[C@H]1C | inactive
C[C@@H]1CN([C@@H](C)CO)C(=O)c2cc(NC(=O)CCC(F)(F)F)ccc2O[C@@H](C)CCCCO[C@H]1CN(C)Cc1ccncc1 | inactive
CC1OC(OC2C(Oc3cc(O)c4c(=O)cc(-c5ccc(O)cc5)oc4c3)OC(CO)C(O)C2O)C(O)C(O)C1O (stereo not given) | inactive
CC(C)CC#Cc1cnc2c(c1)C(=O)N([C@@H](C)CO)C[C@H](C)[C@@H](CN(C)C(=O)CN1CCOCC1)O2 | inactive
COc1ccc(S(=O)(=O)N2C[C@@H](O)COC[C@@H]3O[C@@H](CC(=O)N[C@@H]4CCN(Cc5ccccc5)C4)CC[C@H]32)cc1 | inactive
CO[C@H]1CN(C)C(=O)c2cc(NC(=O)CC(F)(F)F)ccc2OC[C@H](C)N(C(=O)C2CCOCC2)C[C@@H]1C | inactive
C[C@H](CO)N1C[C@H](C)[C@@H](CN(C)Cc2ccc(Cl)c(Cl)c2)OCCCC[C@H](C)Oc2ccc(NC(=O)Cc3ccccc3)cc2C1=O | active
CC[C@H]1OC(=O)[C@H](C)[C@@H](O[C@H]2C[C@@](C)(OC)[C@@H](O)[C@H](C)O2)[C@H](C)[C@@H](O[C@@H]2O[C@H](C)C[C@H](N(C)C)[C@H]2O)[C@](C)(O)C[C@@H](C)[C@@H]2N[C@@H](COCCOC)O[C@H]([C@H]2C)[C@]1(C)O | inactive
Cc1ccc(S(=O)(=O)N(C)C[C@@H]2OCCCC[C@H](C)Oc3ccc(NS(=O)(=O)c4ccc(F)cc4)cc3C(=O)N([C@H](C)CO)C[C@H]2C)cc1 | inactive
C[C@@H]1CCCCO[C@H](CN(C)Cc2ccc(C(F)(F)F)cc2)[C@@H](C)CN([C@@H](C)CO)C(=O)c2cc(NS(=O)(=O)c3ccc(Cl)cc3)ccc2O1 | active
CSc1nn(C)c2cnn(C)c(=O)c12 | inactive
COc1ccc(S(=O)(=O)Nc2ccc3c(c2)C(=O)N([C@@H](C)CO)C[C@@H](C)[C@@H](CN(C)CC2CCCCC2)OCCCC[C@H](C)O3)cc1 | active
C[C@@H]1CN([C@H](C)CO)C(=O)Cc2cc(NC(=O)Cn3cnnn3)ccc2O[C@H]1CN(C)Cc1ccccc1 | inactive
C[C@H](CO)N1C[C@H](C)[C@@H](CN(C)C(=O)Nc2cccc3ccccc23)OCCCC[C@H](C)Oc2ccc(NC(=O)c3ccncc3)cc2C1=O | inactive
C[C@@H]1CN([C@@H](C)CO)C(=O)c2cc(C#CC3(O)CCCC3)cnc2O[C@@H]1CN(C)C(=O)Cc1cccnc1 | inactive
